Experimental findings from PubChem BioAssay (EPA / NIEHS) are described below.

Molecules are shown by their SMILES. Activity calls are given as the source filed them. Rule for the calls: active = hit-call score of the fitted dose curve at least 0.9, where 1 is the maximum; inactive = score below 0.9.

Signal transducer and activator of transcription 3 (Homo sapiens), sequence (P40763 whole entry, looked up): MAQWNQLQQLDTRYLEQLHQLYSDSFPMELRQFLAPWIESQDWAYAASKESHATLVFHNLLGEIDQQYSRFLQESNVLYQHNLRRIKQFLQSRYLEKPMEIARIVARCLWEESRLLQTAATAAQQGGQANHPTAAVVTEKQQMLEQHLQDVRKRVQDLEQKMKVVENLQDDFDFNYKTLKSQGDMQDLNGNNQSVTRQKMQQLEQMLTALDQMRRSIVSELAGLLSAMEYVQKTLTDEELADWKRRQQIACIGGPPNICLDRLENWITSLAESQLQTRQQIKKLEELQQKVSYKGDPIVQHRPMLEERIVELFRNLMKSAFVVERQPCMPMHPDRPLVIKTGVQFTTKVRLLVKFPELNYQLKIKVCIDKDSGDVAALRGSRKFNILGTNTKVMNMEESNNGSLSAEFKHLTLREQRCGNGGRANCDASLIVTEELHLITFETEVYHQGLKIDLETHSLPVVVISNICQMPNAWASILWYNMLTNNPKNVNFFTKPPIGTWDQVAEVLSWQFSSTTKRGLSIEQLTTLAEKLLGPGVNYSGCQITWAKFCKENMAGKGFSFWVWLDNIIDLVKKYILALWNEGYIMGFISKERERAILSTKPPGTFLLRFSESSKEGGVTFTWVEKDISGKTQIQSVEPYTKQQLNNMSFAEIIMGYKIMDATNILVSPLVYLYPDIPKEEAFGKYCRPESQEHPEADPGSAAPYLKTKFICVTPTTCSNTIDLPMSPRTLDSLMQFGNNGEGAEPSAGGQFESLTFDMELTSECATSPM

For this test, the target named is Signal transducer and activator of transcription 3 (Homo sapiens) (UniProt P40763). Put plainly: ATG_STAT3_CIS: Attagene CIS-FACTORIAL HepG2 Assay for human Signal Transducer and Activator of Transcription 3 (STAT3) (AID 2282963). The note with it: HepG2, Attagene cis-factorial STAT3 reporter transcription; actives raise or lower the signal. On the procedure:
ATG_CIS is a cell-based, multiplexed-readout assay that uses HepG2, a human liver cell line, with measurements taken at 24 hours after chemical dosing in a 24-well plate.ATG_STAT3_CIS is one of 52 assay component(s) measured or calculated from the ATG_CIS assay. It is designed to make measurements of mRNA induction, a form of inducible reporter, as detected with fluorescence intensity signals by Reverse transcription polymerase chain reaction (RT-PCR) and Capillary electrophoresis technology.Data from the assay component ATG_STAT3_CIS was analyzed into 1 assay endpoint. This assay endpoint, ATG_STAT3_CIS, was analyzed with bidirectional fitting relative to DMSO as the negative control and baseline of activity. Using a type of inducible reporter, measures of mRNA for gain or loss-of-signal activity can be used to understand the reporter gene at the transcription factor-level as they relate to the gene STAT3. Furthermore, this assay endpoint can be referred to as a primary readout, because this assay has produced multiple assay endpoints where this one serves a reporter gene function. To generalize the intended target to other relatable targets, this assay endpoint is annotated to the dna binding intended target family, where the subfamily is stat protein.
Human liver HepG2 cells are transiently transfected with multiple reporter transcription units (MRTUs) in 6-well plates using FuGene 6 reagent (Roche; 3 ml FuGene/1 mg DNA). The MRTU constructs are regulated by a cis-regulating element (promoter). […] A major difference between the CIS and TRANS system is that in CIS activities of endogenous TFs are measured, whereas the TRANS assay evaluates changes in activities of exogenous, chimeric NR-Gal4 proteins. […] At the end of 24 hour incubation, total RNA was isolated using TriZol reagent (Invitrogen). The isolated RNA is then reverse-transcribed using oligo(dT) primer and Mo-MLV reverse transcriptase (Invitrogen) with DNAse I (Ambion) treatment for 30 min. The one-tenth of the produced cDNA was amplified by PCR using Taq DNA polymerase (Invitrogen) and two reporter sequence-specific primers. The PCR products were fluorescently labeled by primer extension with 6-arboxyfluorescein (6-FAM) 5'-labeled reporter sequence-specific primer (2 min at 95 C, 20 s at 68 C and 10 min at 72 C) and these products were digested with 5U of HpaI (New England Biolabs) for 2h at 37 C. The fragments were purified using Qiaquick PCR columns (Qiagen), analyzed on an ABI 3130xL genetic analyzer (Applied Biosystems) with peak positions identified by using a set of X-rhodamine (ROX)-labeled MapMarker1000 molecular weight standards (BioVentures). The raw capillary electrophoresis data was processed using Attagraph software (Attagene).
Consider `N#CCCCC(C#N)CCC#N` (stereo not given), for which the call was inactive.
Next, `O=C1OC2(c3ccc(O)cc3Oc3cc(O)ccc32)c2ccccc21`: “inactive”; `C=C(C)CCCC(C)CCO` (stereo not given): “inactive”.
Under `OCCCO` stands “inactive”.
Next, `C1CCCNCC1`: “inactive”; `CC(C)(C)c1cccc(O)c1`: “inactive”.
For `O=S(=O)(O)c1cc(S(=O)(=O)O)c2c(N=Nc3ccccc3)c(O)ccc2c1`, the outcome was inactive.
Regarding `NC(N)=S`, the molecule was classed as inactive.
Under `CC(=O)Nc1cc(S(=O)(=O)O)cc2cc(S(=O)(=O)O)c(N=Nc3ccccc3)c(O)c12` stands “inactive”; under `O=C1CCCCCCCCCCCC(=O)OCCO1`, “inactive”.
Under `CCCCCCCCCCCCOCCOS(=O)(=O)O` stands “inactive”; under `CCCCCCCCCC(=O)OCC`, “inactive”; under `OC[C@H]1O[C@@H](O[C@H]2[C@H](O)[C@@H](O)[C@H](O)O[C@@H]2CO)[C@H](O)[C@@H](O)[C@H]1O`, “inactive”.
On to `[O-]/[N+](=N\O)c1ccccc1`, for which the call was inactive.
Next, `COc1ccc(N)c(C)c1`: “inactive”; `Cc1cc(O)c(C)c(C)c1O`: “inactive”; `CCCCCC#CC(=O)OC`: “inactive”.
As to `CCCCCCCCCCCCCCCCCC(=O)OCCCCCCCCCCCCCC(C)C`, the result was inactive.
Take `CC1(C)CC(=O)CC(C)(C)N1`: the call was inactive.
For the molecule `CCC(=O)OC(C)(C)C1CC=C(C)CC1` (stereo not given), the molecule was classed as inactive.
Under `CCCC[N+](C)(CCCC)CCCC` stands “inactive”; under `CC(=O)Oc1c(C)c(C)c2c(c1C)CC[C@@](C)(CCC[C@H](C)CCC[C@H](C)CCCC(C)C)O2`, “inactive”.
Next, `CCOC(=O)C(=O)OCC`: “inactive”.
Next, `CCC(=O)OCC=Cc1ccccc1`: “inactive”.
As for `C=CC(=O)OCC(CO)(COC(=O)C=C)COC(=O)C=C`, the result was inactive.
Next, `C=C(C)C(=O)OCCOCCOC(=O)C(=C)C`: “inactive”; `CCCCCCCCCCCCCC(=O)OCC`: “inactive”; `[Cu+]`: “inactive”.
Next, `C1COCO1`: “inactive”; `C=CCOCC(O)CO` (stereo not given): “inactive”.
In the case of `CCOC(=O)C=Cc1ccccc1`, the molecule was classed as inactive.
Next, `CC1=CCC(C(C)C)=CC1`: “inactive”.
As to `CCC(C)(C)c1cc(O)c(C(C)(C)CC)cc1O`, the molecule was classed as inactive.
As for `c1ccc(Cc2ccccc2)cc1`, the outcome was inactive.
Under `CCCCCc1cccc(=O)o1` stands “inactive”; under `CCC=C(C)C=O`, “inactive”.
Take `CC(=O)OCC=C(C)CCC=C(C)CCC=C(C)C`: the molecule was classed as inactive.
Next, `O=C(O)c1ccc(C(=O)O)c(C(=O)O)c1`: “inactive”; `Nc1cc([N+](=O)[O-])ccc1C(=O)O`: “inactive”; `COc1ccc(C(C)=O)cc1`: “inactive”.
